From PubChem BioAssay (Tox21) come the findings set out here.

Activity calls are given as the source filed them. The call rests on the fitted dose curve; in most records, active means well fitted curve in the direction sought with a large enough effect in the repeat runs; inconclusive means weak or mixed curves; inactive means flat fitted curve, though single readings scatter.
On the % scale 0 is the no-effect control and ±100 the full control effect.

The assay is described as follows: qHTS assay to test for compound auto fluorescence at 535 nm (green) in HEK293 cell free culture (AID 720682). The note with it: cell-free medium, green autofluorescence 485/535 nm; series mostly up to 46 µM; activity change: at the top concentration. The procedure, abridged:
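Intrinsic compound fluorescence is measured in culture medium containing 10% FBS, with excitation at 485 nm and detection at 535 nm, referenced to fluorescein.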
(In qHTS, concentration-response curves come from the screen itself.)
Turning to `CC(C)(C)CC(C)(C)c1cc(Cc2cc(C(C)(C)CC(C)(C)C)cc(-n3nc4ccccc4n3)c2O)c(O)c(-n2nc3ccccc3n2)c1`, the “activity change” value is -0.0135% (inactive). Consider `CCCC(=O)N1CCCN(c2nc(N)c3cc(OC)c(OC)cc3n2)CC1`, for which the “activity change” value was 0.0612% (inactive). In the case of `COCC1=C(C(=O)OC(C)OC(=O)OC(C)C)N2C(=O)[C@@H](NC(=O)/C(=N\OC)c3csc(N)n3)[C@H]2SC1` (some centres undefined), the Potency result was “inactive”. On to `CN1CCC(OC(=O)C(Oc2ccc(Cl)cc2)Oc2ccc(Cl)cc2)CC1`, for which the “activity change” value is 0.0699% (inactive). Same read-out and setting: with `CC(C)[C@@H](C)/C=C/[C@@H](C)[C@H]1CC[C@H]2/C(=C/C=C3\C[C@@H](O)CC[C@@H]3C)CCC[C@]12C` the figure was -0.0442% (inactive). Same read-out and setting: then `O=C1c2ccccc2C(=O)C1c1ccc(Cl)cc1`, with -0.234% (inactive); and `O=C(CCCN1CCC(n2c(=S)[nH]c3ccccc32)CC1)c1ccc(F)cc1`, with -0.0712% (inactive). Same read-out and setting: then `CC1(C)[C@@H]2CC[C@@]1(C)[C@H](OC(=O)CSC#N)C2`, with 0.103% (inactive); and `CN1CCC(CN2c3ccccc3Sc3ccccc32)C1` (centres undefined), with -0.0089% (inactive). On to `CC(C)Cc1ccc([C@@H](C)C(=O)NS(C)(=O)=O)cc1`, for which the “activity change” value was 0.0156% (inactive).

For the compound `CC(C)N1CCN(c2ccc(OC[C@H]3CO[C@](Cn4cncn4)(c4ccc(Cl)cc4Cl)O3)cc2)CC1`, the “activity change” value is 0.0762% [at 18.6 µM, active compounds read high] (inactive).

For the compound `Cc1ccc(C2(O)CCN(CCCC(=O)c3ccc(F)cc3)CC2)cc1`, the “activity change” value was -0.0152% (inactive). Still for that read-out and setting: with `CCN(CC)CCOCCOC(=O)C(CC)(CC)c1ccccc1` the figure was 0.0066% (inactive). Same read-out and setting: with `CCC(=O)c1ccc2c(c1)N(CCCN1CCN(CCO)CC1)c1ccccc1S2` the figure was -0.0201% (inactive). Still for that read-out and setting: then `O=S(O)CNc1ccc(S(=O)(=O)c2ccc(NCS(=O)O)cc2)cc1`, with 0.0037% (inactive); and `CCCCCCCCCCCCCCCCOCCOCCOCCOCCOCCOCCOCCOCCOCCOCCOCCOCCOCCOCCOCCOCCOCCOCCOCCOCCO`, with -0.0887% (inactive); and `S=C1SCN(Cc2ccccc2)CN1Cc1ccccc1`, with -0.0685% (inactive). Regarding `CC(C)CCCC(C)NC(C)C` (centres undefined), the “activity change” value is 0.0321% (inactive). Still for that read-out and setting: with `CC[C@H]1OC(=O)[C@H](C)[C@@H](O[C@H]2C[C@@](C)(OC)[C@@H](O)[C@H](C)O2)[C@H](C)[C@@H](O[C@@H]2O[C@H](C)C[C@H](N(C)C)[C@H]2O)[C@](C)(O)C[C@@H](C)[C@@H]2N[C@@H](COCCOC)O[C@@H]([C@H]2C)[C@]1(C)O` the figure was -0.156% (inactive). `C[C@H](CCCC(C)(C)O)[C@H]1CC[C@H]2[C@@H]3CC=C4C[C@@H](O)CC[C@]4(C)[C@H]3CC[C@]12C`: the “activity change” value was -0.121% (inactive). The same measure, in the same setting: with `COc1ccc(/C=C/C(=O)OCCC(C)C)cc1` the figure was 0.0738% (inactive); with `O=C(NNCNNC(=O)c1ccncc1)c1ccncc1`, 0.0486% (inactive). With `Cc1ccccc1`, the Potency entry was “inactive”. In the case of `C=C1C(=C/C=C2\CCC[C@]3(C)[C@@H]([C@H](C)/C=C/[C@H](C)C(C)C)CC[C@@H]23)C[C@@H](O)C[C@@H]1O`, the “activity change” value was -0.0688% (inactive). On to `CC[C@H](C)[C@H]1O[C@]2(CC[C@@H]1C)C[C@@H]1C[C@@H](C/C=C(\C)[C@@H](O[C@H]3C[C@H](OC)[C@@H](O[C@H]4C[C@H](OC)[C@@H](O)[C@H](C)O4)[C@H](C)O3)[C@@H](C)/C=C/C=C3\CO[C@@H]4[C@H](O)C(C)=C[C@@H](C(=O)O1)[C@]34O)O2`, for which the “activity change” value is -0.0139% (inactive). The same measure, in the same setting: then `O=C(O)[C@@H](O)[C@H](O)[C@H](O)[C@@H](O)C(=O)O` (tested in a mixture with another compound), with 0.0491% (inactive); and `CCCCC[C@H](O)/C=C/[C@H]1[C@H](O)CC(=O)[C@@H]1CCCCCCC(=O)O`, with 0.0679% [at 18.6 µM, active compounds read high] (inactive). Still for that read-out and setting: then `O=P(O)(O)OC[C@H](O)CO`, with 0.0501% (inactive); and `Cn1c(O)c(N=NC(N)=S)c2ccccc21`, with -0.0068% (inactive). On the same count and under the same terms, then `CCCC(=O)O[C@]1(C(=O)COC(=O)CC)[C@@H](C)C[C@H]2[C@@H]3CCC4=CC(=O)C=C[C@]4(C)[C@@]3(F)[C@@H](O)C[C@@]21C`, with -0.163% (inactive); and `CO[C@H]1C[C@H](O[C@H]2[C@H](C)[C@@H](O[C@@H]3O[C@H](C)C[C@H](N(C)C)[C@H]3OC(C)=O)[C@@H](C)C[C@]3(CO3)C(=O)[C@H](C)[C@@H](OC(C)=O)[C@@H](C)[C@@H](C)OC(=O)[C@@H]2C)O[C@@H](C)[C@@H]1OC(C)=O`, with 0.0157% [at 18.6 µM, active compounds read high] (inactive). Turning to `CCN(CC)c1ccc(C(=C2C=CC(=[N+](CC)CC)C=C2)c2ccccc2)cc1`, the “activity change” value was -0.005% (inactive). As for `CC(=O)O[C@H]1C[C@@H]2CC[C@@H]3[C@H](CC[C@@]4(C)[C@H]3C[C@H](N3CC[N+](C)(C)CC3)[C@@H]4OC(C)=O)[C@@]2(C)C[C@@H]1N1CC[N+](C)(C)CC1`, the “activity change” value was -0.0533% (inactive). The same measure, in the same setting: with `COc1cc(-c2ccc(-[n+]3nc(-c4ccccc4)nn3-c3ccc([N+](=O)[O-])cc3)c(OC)c2)ccc1-[n+]1nc(-c2ccccc2)nn1-c1ccc([N+](=O)[O-])cc1` the figure was -0.0153% (inactive); with `Cn1nnnc1SCC1=C(C(=O)O)N2C(=O)[C@@H](NC(=O)[C@H](OC=O)c3ccccc3)[C@H]2SC1`, 0.0516% (inactive). The same measure, in the same setting: with `Cn1cc(NC(=O)c2cc(NC(=O)c3cc(NC=O)cn3C)cn2C)cc1C(=O)NCCC(=N)N` the figure was 0.0085% (inactive); with `O=P(O)(O)OC[C@H]1O[C@](O)(COP(=O)(O)O)[C@@H](O)[C@@H]1O`, 0.0409% (inactive); with `C#C[C@]1(O)CC[C@H]2[C@@H]3CCC4=CCCC[C@@H]4[C@H]3C(=C)C[C@@]21CC`, 0.0169% (inactive). On to `CN=C1C=CC(=C(c2ccc(N(C)C)cc2)c2ccc(N(C)C)cc2)C=C1`, for which the “activity change” value is -0.312% (inactive).
